{
  "source": "PubChem BioAssay (NCI)",
  "experiment": "NCI Yeast Anticancer Drug Screen. Data for the wt1 strain (AID 149);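 further: 0% = growth of vehicle-treated wt1 cultures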",
  "settings": "S. cerevisiae wt1 strain (SPY 50644) growth inhibition, stronger effect = higher value",
  "experimental": "Growth inhibition of yeast strains with defined genetic alterations is measured as a screen for potential anti-cancer activity. Selected strains with alterations in DNA damage repair or cell cycle control were exposed to compounds and growth inhibition was measured relative to vehicle treated controls. The strain used in this assay is wt1",
  "note": "This is part of a sample that, as a whole, favours compounds with a hit. Of some 79,000 tested, about 15% had one in any assay. A number with no mark means an inactive call. Active and inactive are the calls of the source. No stated cut-off is given here; in the data, active means growth inhibition above about 70%; inactive means the rest.",
  "data": [
    {"smiles": "CN(Cc1cnc2nc(N)nc(N)c2n1)c1ccc(C(=O)N[C@@H](CCC(=O)O)C(=O)O)cc1", "values": [
      {"measurement": "growth inhibition", "setting": "at 1.2 µM", "result": -1, "unit": "%"},
      {"measurement": "growth inhibition", "setting": "at 3.7 µM", "result": -3, "unit": "%"},
      {"measurement": "growth inhibition", "setting": "at 11.0 µM", "result": -3, "unit": "%"},
      {"measurement": "growth inhibition", "setting": "at 33.0 µM", "result": 6, "unit": "%"},
      {"measurement": "growth inhibition", "setting": "at 100.0 µM", "result": 24, "unit": "%"}
    ]},
    {"smiles": "COC(=O)c1ccc(CCC2=CC(=O)C(Br)=CC2=O)cc1", "values": [
      {"measurement": "growth inhibition", "setting": "at 1.2 µM", "result": 4, "unit": "%"},
      {"measurement": "growth inhibition", "setting": "at 3.7 µM", "result": 3, "unit": "%"},
      {"measurement": "growth inhibition", "setting": "at 11.0 µM", "result": 4, "unit": "%"},
      {"measurement": "growth inhibition", "setting": "at 33.0 µM", "result": 12, "unit": "%"},
      {"measurement": "growth inhibition", "setting": "at 100.0 µM", "result": 28, "unit": "%"}
    ]},
    {"smiles": "CCS(=O)(=O)c1ccc(/C=C/C=N/NC(=S)NCC(C)C)cc1", "values": [
      {"measurement": "growth inhibition", "setting": "at 1.2 µM", "result": 0, "unit": "%"},
      {"measurement": "growth inhibition", "setting": "at 3.7 µM", "result": -3, "unit": "%"},
      {"measurement": "growth inhibition", "setting": "at 11.0 µM", "result": 5, "unit": "%"},
      {"measurement": "growth inhibition", "setting": "at 33.0 µM", "result": -4, "unit": "%"},
      {"measurement": "growth inhibition", "setting": "at 100.0 µM", "result": 4, "unit": "%"}
    ]},
    {"smiles": "Cc1nc(-c2ccccc2)c(-c2ccccc2)s1", "values": [
      {"measurement": "growth inhibition", "setting": "at 1.2 µM", "result": -12, "unit": "%"},
      {"measurement": "growth inhibition", "setting": "at 3.7 µM", "result": 9, "unit": "%"},
      {"measurement": "growth inhibition", "setting": "at 11.0 µM", "result": 9, "unit": "%"},
      {"measurement": "growth inhibition", "setting": "at 33.0 µM", "result": 59, "unit": "%"},
      {"measurement": "growth inhibition", "setting": "at 100.0 µM", "result": "98% (active)"}
    ]},
    {"smiles": "CCC(=O)OCCn1c2nc(=O)[nH]c(=O)c-2nc2cc(C)c(C)cc21", "values": [
      {"measurement": "growth inhibition", "setting": "at 1.2 µM", "result": 8, "unit": "%"},
      {"measurement": "growth inhibition", "setting": "at 3.7 µM", "result": -4, "unit": "%"},
      {"measurement": "growth inhibition", "setting": "at 11.0 µM", "result": 4, "unit": "%"},
      {"measurement": "growth inhibition", "setting": "at 33.0 µM", "result": 7, "unit": "%"},
      {"measurement": "growth inhibition", "setting": "at 100.0 µM", "result": 11, "unit": "%"}
    ]},
    {"smiles": "CCOC(=O)c1cc(-c2ccc(Cl)cc2)c([N+](=O)[O-])n1C", "values": [
      {"measurement": "growth inhibition", "setting": "at 1.2 µM", "result": 1, "unit": "%"},
      {"measurement": "growth inhibition", "setting": "at 3.7 µM", "result": 3, "unit": "%"},
      {"measurement": "growth inhibition", "setting": "at 11.0 µM", "result": 13, "unit": "%"},
      {"measurement": "growth inhibition", "setting": "at 33.0 µM", "result": 68, "unit": "%"},
      {"measurement": "growth inhibition", "setting": "at 100.0 µM", "result": "96% (active)"}
    ]},
    {"smiles": "Cc1cc(CO)c(O)c(CNCc2cc(C)cc(CO)c2O)c1", "values": [
      {"measurement": "growth inhibition", "setting": "at 1.2 µM", "result": 24, "unit": "%"},
      {"measurement": "growth inhibition", "setting": "at 3.7 µM", "result": 15, "unit": "%"},
      {"measurement": "growth inhibition", "setting": "at 11.0 µM", "result": 25, "unit": "%"},
      {"measurement": "growth inhibition", "setting": "at 33.0 µM", "result": 38, "unit": "%"},
      {"measurement": "growth inhibition", "setting": "at 100.0 µM", "result": "98% (active)"}
    ]},
    {"smiles": "CC(C)C1=CC2=C[C@H](O)[C@H]3C(C)(C)CCC[C@]3(C)C2=C(O)C1=O", "values": [
      {"measurement": "growth inhibition", "setting": "at 1.2 µM", "result": -3, "unit": "%"},
      {"measurement": "growth inhibition", "setting": "at 3.7 µM", "result": 13, "unit": "%"},
      {"measurement": "growth inhibition", "setting": "at 11.0 µM", "result": "99% (active)"},
      {"measurement": "growth inhibition", "setting": "at 33.0 µM", "result": "99% (active)"},
      {"measurement": "growth inhibition", "setting": "at 100.0 µM", "result": "94% (active)"}
    ]}
  ]
}
